This experiment has as its target Follistatin (Homo sapiens) (UniProt P19883). In words: follistatin binders on small-molecule microarrays, primary screen, biochemical, small-molecule microarray, 635/667 nm fluorescence (AID 1132). The following applies: FST binding, 635 nm fluorescence, higher = more signal.
Follistatin (Homo sapiens), sequence (P19883 whole entry, looked up): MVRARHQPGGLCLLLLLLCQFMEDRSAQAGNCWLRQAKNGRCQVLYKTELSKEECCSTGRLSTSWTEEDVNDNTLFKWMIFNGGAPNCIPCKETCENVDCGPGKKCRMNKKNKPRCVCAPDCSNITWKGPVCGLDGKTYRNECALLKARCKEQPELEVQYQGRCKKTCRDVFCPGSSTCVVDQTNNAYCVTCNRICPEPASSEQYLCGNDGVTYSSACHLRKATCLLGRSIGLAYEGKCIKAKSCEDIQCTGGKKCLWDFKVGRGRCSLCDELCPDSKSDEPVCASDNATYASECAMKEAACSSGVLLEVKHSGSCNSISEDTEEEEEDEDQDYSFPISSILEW
On to `CO[C@H]1O[C@H](CO)[C@@H](OC(=O)Nc2ccccc2)[C@@H]2OC(=O)[C@H](Cc3ccccc3)C/C=C/C[C@@H](Cc3ccccc3)C(=O)O[C@@H]12`, for which the composite z-score turned out to be 1.29.

`CCCCC(=C=CC[C@@H](O)c1ccc(OCCO)cc1)C[C@@H](O)c1ccccn1`: the composite z-score was 1.22.

For the molecule `C=CCC(OC(C)=O)[C@@H]1[C@@H](N(Cc2cccc3ccccc23)C(=O)c2ccc(-c3ccccc3)cc2)c2cc(OCCCO)ccc2N1C(=O)c1ccc2ccccc2n1` (stereo not given in full), the composite z-score turned out to be 0.537.

For `COCCOC(=O)N1C(=O)[C@@]2(c3cc(C#CC4(O)CCCCCC4)ccc31)[C@H](c1ccc(OCCO)cc1)N1[C@H](c3ccccc3)[C@H](c3ccccc3)OC(=O)[C@H]1[C@@H]2C(N)=O`, the composite z-score amounted to 1.38.

For the molecule `COc1ccc([Si](C)(C)[C@H]2[C@H](CCO)O[C@@]3(C(=O)N(Cc4ccc(N5CCOC5=O)cc4)c4ccccc43)[C@@H]2C)cc1`, the composite z-score is -0.11.

As for `Cc1c(-c2ccc(-c3ccc(Cl)c(Cl)c3)o2)nc(-c2ccccc2)c2c1CO[Si]2(C(C)C)C(C)C`, the composite z-score is -0.161.

With `O=C1OCCC=C[C@H]2OC34C=CCN(CCN5CCOCC5)C(=O)[C@H]3N(CCCO)C(=O)[C@@H]4C12` (stereo not given in full), the composite z-score was -0.0312.

Regarding `COC(=O)[C@@]1(Cc2ccc(F)cc2)[C@H]2c3cc(C(=O)N(C)C)n(CCO)c3C[C@H]2CN1C(=O)c1ccccc1`, the composite z-score was -0.409.

`CC(C)C[C@H]1NC(=O)[C@@H](C)NC(=O)[C@@]23C(=O)N[C@@H](Cc4ccccc4)C2[C@H](C)[C@@]2(C)O[C@H]2C3/C=C/C/C=C\CNC1=O` (stereo not given in full): the composite z-score was determined as 0.746.

`N#Cc1ccc(C(O)C2C=CC3C(=O)N(c4ccccc4)C(=O)C3N2Nc2ccc([N+](=O)[O-])cc2)cc1` (stereo not given) came in with a composite z-score of 0.499.

Source of the values: PubChem BioAssay.
